Results published in PubChem BioAssay (NCI).
Compounds without any hit were thinned out: in the full panel of roughly 83,000, 20% have a hit.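 Method: cells in 96-well plates; compound added at one concentration; 48 h incubation; percent growth measured; values under 10 scored active.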

Key:
Assay in all cases: NCI-60 one-dose screen, 48 h (100 = growth as untreated, 0 = no growth, -100 = all killed)
Details in all cases: 10 µM unless noted
HCT-15 colon = tested on: HCT-15 colon
HT29 colon = tested on: HT29 colon
SNB-75 CNS = tested on: SNB-75 CNS
SNB-19 CNS = tested on: SNB-19 CNS
U251 CNS = tested on: U251 CNS
PC-3 prostate = tested on: PC-3 prostate
SK-MEL-5 melanoma = tested on: SK-MEL-5 melanoma
UACC-62 melanoma = tested on: UACC-62 melanoma
LOX IMVI melanoma = tested on: LOX IMVI melanoma
SK-MEL-28 melanoma = tested on: SK-MEL-28 melanoma
SK-MEL-2 melanoma = tested on: SK-MEL-2 melanoma
EKVX NSCLC = tested on: EKVX NSCLC
SN12C renal = tested on: SN12C renal
UO-31 renal = tested on: UO-31 renal
TK-10 renal = tested on: TK-10 renal
ACHN renal = tested on: ACHN renal
CAKI-1 renal = tested on: CAKI-1 renal
A498 renal = tested on: A498 renal
CCRF-CEM leukemia = tested on: CCRF-CEM leukemia
MOLT-4 leukemia = tested on: MOLT-4 leukemia

Measured: growth

Cn1cc(-c2csc(-c3cn(CCOC(N)=O)c4ccccc34)n2)c2cccnc21
inactive: HCT-15 colon 64% | HT29 colon 47.6% | SNB-75 CNS 80.7% | SNB-19 CNS 78.6% | U251 CNS 77.8% | PC-3 prostate 63.6% | SK-MEL-5 melanoma 71.9% | UACC-62 melanoma 72.2% | LOX IMVI melanoma 79% | SK-MEL-28 melanoma 92.5% | SK-MEL-2 melanoma 84.8% | EKVX NSCLC 68.7% | SN12C renal 88.3% | UO-31 renal 79.6% | TK-10 renal 82.6% | ACHN renal 97% | CAKI-1 renal 88.2% | A498 renal 19% | CCRF-CEM leukemia 73.9% | MOLT-4 leukemia 69.1%

N#Cc1c(-c2cccc(F)c2)cc(-c2cccnc2)[nH]c1=O
inactive: HCT-15 colon 104% | HT29 colon 104% | SNB-75 CNS 97.1% | SNB-19 CNS 99.9% | U251 CNS 101% | PC-3 prostate 101% | SK-MEL-5 melanoma 104% | UACC-62 melanoma 97.5% | LOX IMVI melanoma 98.8% | SK-MEL-28 melanoma 104% | SK-MEL-2 melanoma 110% | EKVX NSCLC 106% | SN12C renal 96.4% | UO-31 renal 90.2% | TK-10 renal 106% | ACHN renal 101% | CAKI-1 renal 95.9% | A498 renal 116% | CCRF-CEM leukemia 104% | MOLT-4 leukemia 99.7%

CC(Sc1ccccc1)C(=O)O (stereo not given)
inactive: HCT-15 colon 100% | HT29 colon 99.3% | SNB-75 CNS 91.6% | SNB-19 CNS 94.5% | U251 CNS 91.1% | PC-3 prostate 103% | SK-MEL-5 melanoma 106% | UACC-62 melanoma 94.5% | LOX IMVI melanoma 95.6% | SK-MEL-28 melanoma 106% | SK-MEL-2 melanoma 116% | EKVX NSCLC 94.2% | SN12C renal 103% | UO-31 renal 94.9% | TK-10 renal 102% | ACHN renal 104% | CAKI-1 renal 76.5% | A498 renal 88.7% | CCRF-CEM leukemia 93.9% | MOLT-4 leukemia 141%
